Screening results as filed in PubChem.
An excerpt weighted towards active compounds, which were near 2% of everything screened.
Exocytosis inh: blocks lytic granule exocytosis; TALL-104 LAMP-1 surface exposure, flow cytometry; cells stimulated with thapsigargin and PMA; inhibition, % at 10 µM; actives 0.66% (n = 360,000); AID 651702;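 active = inhibition above about 55%, limit read from the data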
VLA-4 inh: inhibition in a human VLA-4 binding assay | VLA-4 expressing cells, ligand binding flow cytometry | P13612 | inhibition, % (about 7 µM as worked out from the volumes in the protocol) | actives 0.2% (n = 330,000); in the data active = inhibition above about 50%
NR1D1 modulator: modulates human Rev-erb alpha binding to DNA. P20393. Rev-erbα–FITC-DNA binding, fluorescence polarization, 90 min. activity, % at 10 µM. actives 0.79% (n = 370,000);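 active = activity above about 14%, limit read from the data; passing the limit was not always enough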
Target sequence (P20393 whole entry, looked up): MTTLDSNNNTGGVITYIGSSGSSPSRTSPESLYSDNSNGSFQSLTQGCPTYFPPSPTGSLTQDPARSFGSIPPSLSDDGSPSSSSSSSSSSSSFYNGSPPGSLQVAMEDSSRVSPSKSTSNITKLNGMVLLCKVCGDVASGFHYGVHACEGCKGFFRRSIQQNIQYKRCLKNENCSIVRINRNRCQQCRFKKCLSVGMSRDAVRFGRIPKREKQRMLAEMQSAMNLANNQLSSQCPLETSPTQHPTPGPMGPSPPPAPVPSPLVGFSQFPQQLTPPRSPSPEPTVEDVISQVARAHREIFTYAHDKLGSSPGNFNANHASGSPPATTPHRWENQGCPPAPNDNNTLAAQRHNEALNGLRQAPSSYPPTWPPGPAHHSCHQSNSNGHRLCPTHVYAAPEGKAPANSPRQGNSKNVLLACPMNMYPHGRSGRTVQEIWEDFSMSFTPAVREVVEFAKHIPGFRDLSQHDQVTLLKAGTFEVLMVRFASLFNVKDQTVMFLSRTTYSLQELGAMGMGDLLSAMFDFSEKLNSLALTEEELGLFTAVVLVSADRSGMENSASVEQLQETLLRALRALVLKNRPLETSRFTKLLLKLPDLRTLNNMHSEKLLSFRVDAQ
ABCB6 inh 2: inhibitors of human ABC transporter ABCB6. K562-ABCB6 porphyrin accumulation, flow cytometry, 1 h; active compounds read low. fluorescence ratio to DMSO, % at 10 µM. actives 0.19% (n = 360,000);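 active = fluorescence ratio to DMSO below 75%, the collection mean minus 3 SD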;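 note: signal is porphyrin accumulated inside mitochondria; lower ratio means ABCB6 inhibition with less porphyrin fluorescence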
PG9 Ab binder: PG9 antibody binding by small molecule. TR-FRET gp120-PG9 antibody binding. inhibition, % at 6.7 µM. actives 0.43% (n = 360,000); in the data active = inhibition above about 8.5%
NR1D1 mod conf: confirmation of modulators of human Rev-erb alpha DNA binding; shares compounds with NR1D1 modulator; Rev-erb alpha FITC-DNA binding, fluorescence polarization, 90 min; activation, % at 25 µM; actives 61% (n = 3,000); AID 1259319;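 active = activation at or above a set limit, or at least 3 SD above the negative control mean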
RORg counter: counter-screen for Rev-erb alpha modulators: RORgamma DNA binding. shares compounds with NR1D1 modulator. IC50, µM. actives 8% (n = 910). purified RORgamma protein-FITC-DNA binding, fluorescence polarization;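 active = Compounds whose fitted half-maximal concentration for disrupting protein-DNA binding is below 10 micromolar; the record names Rev-erb in its text, so the target is in doubt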
Of the large screens only hits and unclear results are named; the others gave an inactive call (follow-up assays come after a bar, where shown).

O=C(Nc1nnc(-c2ccccc2)s1)c1ccc(F)cc1	none
Cn1c(Cc2cccs2)nnc1SCC(=O)Nc1ccc2c(c1)OCO2	none (no result: Exocytosis inh, VLA-4 inh, ABCB6 inh 2, PG9 Ab binder)
CN1C(=O)c2cc(NC(=O)Nc3ccccc3F)ccc2OC[C@H]2O[C@@H](CC(=O)NCc3ccc(-c4ccccc4)cc3)CC[C@@H]21	NR1D1 modulator 107 (no result: Exocytosis inh, VLA-4 inh, ABCB6 inh 2, PG9 Ab binder) | NR1D1 mod conf 70 | RORg counter inactive
S=C(NCCc1ccccc1)Nc1ccccc1Cl	none
NC(=O)c1ncn([C@@H]2O[C@H](C(=O)N3CCCN(Cc4ccccc4F)CC3)[C@@H](O)[C@H]2O)n1	none (no result: Exocytosis inh, VLA-4 inh, ABCB6 inh 2)
CCN(CC)C(=O)c1ccc(/C=C/c2c[nH]c3ccccc23)[n+](C)c1	NR1D1 modulator 45 | NR1D1 mod conf 50 | RORg counter inactive
CCCCNC(=O)c1cc2c(=O)n3cccc(C)c3nc2s1	none
CCCn1c(-c2cccs2)nc2c1c(=O)[nH]c(=O)n2Cc1ccccc1	NR1D1 modulator 23 | NR1D1 mod conf inactive
O=C(Nc1ccnn1C1CCN(Cc2ccn[nH]2)CC1)c1ccccc1	NR1D1 modulator 15.6 | NR1D1 mod conf inactive
O=c1c2ccccc2[nH]c(=S)n1CCN1CCc2ccccc2C1	none
Cc1ccc(C2CC(c3cccs3)=NN2C(=O)CSc2nc(=O)n3cc(C)ccc3n2)cc1 (configuration not stated)	NR1D1 modulator 26.7, ABCB6 inh 2 inconclusive | NR1D1 mod conf 18.3
O=C(CNC(=O)c1ccc(-c2ccccc2)cc1)OCc1c(F)cccc1Cl	none
COc1ccc(Cn2ccc3ccc(-c4ccc5ccn(Cc6ccccc6F)c5c4)cc32)cc1	none (no result: Exocytosis inh, VLA-4 inh, ABCB6 inh 2, PG9 Ab binder)
Cc1ccc(-c2nc(SCC(=O)Nc3cc(C)on3)c3c(=O)n(C)c(=O)n(C)c3n2)cc1	NR1D1 modulator 24 | NR1D1 mod conf 18
CC(=O)Oc1ccc(/C=N\NC(=O)c2cc3c(ccc4ccccc43)o2)cc1	NR1D1 modulator 33 | NR1D1 mod conf 33 | RORg counter inactive
O=C(NC1CCCCCCC1)c1cc(-c2ccccn2)nc2ccccc12	NR1D1 modulator 41 | NR1D1 mod conf inactive
Cc1ccccc1C1=CC(=O)CC(C)(C)C1=O	none (no result: Exocytosis inh, VLA-4 inh, ABCB6 inh 2)
CCN(C(=O)C1CCCN1S(=O)(=O)c1cccnc1)c1ccccc1 (configuration not stated)	none (no result: Exocytosis inh, VLA-4 inh, ABCB6 inh 2, PG9 Ab binder)
CCCCn1c(N)c(N(CC(C)C)C(=O)C2CC(=O)N(CCc3ccccc3)C2)c(=O)[nH]c1=O (configuration not stated)	NR1D1 modulator 12 | NR1D1 mod conf inactive
CC(=O)c1ccc([C@H](O)[C@@H](C(=O)N(C)c2ccccc2)C2CC2)cc1	none (no result: Exocytosis inh, VLA-4 inh, ABCB6 inh 2, PG9 Ab binder)
Nn1c(SCC(=O)Nc2nccs2)nnc1-c1cc(-c2ccccc2)n[nH]1	none (no result: Exocytosis inh, VLA-4 inh, ABCB6 inh 2, PG9 Ab binder)
COc1ccc(-n2nc(C(=O)NCC(=O)N3CCN(c4ccccn4)CC3)c3ccccc3c2=O)c(OC)c1	none
COC(=O)C[C@H]1CC[C@@H]2[C@H](COc3ccc(NS(C)(=O)=O)cc3C(=O)N2C)O1	none (no result: Exocytosis inh, VLA-4 inh, ABCB6 inh 2, PG9 Ab binder)
COc1ccc(N2CCN(c3ccc(N)cc3C#N)CC2)cc1	none
COc1ccc(C2=NN(C(=O)CSc3ncccn3)C(c3cccc(OC)c3OC)C2)cc1 (configuration not stated)	NR1D1 modulator 38.9 | NR1D1 mod conf 33.0 | RORg counter inactive
CCOc1cc(/C=C2\NC(=O)NC2=O)cc([N+](=O)[O-])c1O	NR1D1 modulator 19 | NR1D1 mod conf inactive
O=C(NC1CCCCC1)c1ccccc1NC(=S)NC(=O)C1CC1	none
COc1ccc2[nH]cc(S(=O)(=O)c3ccc(F)cc3)c(=O)c2c1	none
CN(C)C(=O)C[C@H]1CC[C@H]2[C@H](COc3ccc(NC(=O)C4CC4)cc3C(=O)N2C)O1	none (no result: Exocytosis inh, VLA-4 inh, ABCB6 inh 2, PG9 Ab binder)
NS(=O)(=O)c1ccc(CCNc2ccccc2[N+](=O)[O-])cc1	NR1D1 modulator 21 | NR1D1 mod conf inactive
COc1ccccc1-c1nc(SCC(=O)N(C)c2ccccc2)c2c(=O)n(C)c(=O)n(C)c2n1	NR1D1 modulator 81 | NR1D1 mod conf 46 | RORg counter inactive
CC(=O)N[C@@H](C)CCc1ccc(Oc2ccc(OC(C)C)nc2)cc1	none (no result: Exocytosis inh, VLA-4 inh, ABCB6 inh 2, PG9 Ab binder)
O=C(OCCN1CCOCC1)c1ccc(O)cc1	NR1D1 modulator 14 | NR1D1 mod conf inactive
N#Cc1c(-c2ccccc2Cl)cc(-c2ccccc2)nc1Br	NR1D1 modulator 31.9 | NR1D1 mod conf 21.9
COc1ccc(CN(Cc2cc3cc(C)ccc3[nH]c2=O)C(=O)N(C)C)cc1	none
COC(=O)[C@]12C[C@H](CC(=O)NCc3ccc(OC)c(OC)c3)C(=O)N(Cc3cccc4ccccc34)C1=C[C@H](C(C)C)O[C@@H]2C1CC1	none (no result: Exocytosis inh, VLA-4 inh, ABCB6 inh 2, PG9 Ab binder)
Cn1c(SCC(=O)NC2CCCCC2)nnc1-c1cc2cc(Cl)ccc2o1	NR1D1 modulator 101 | NR1D1 mod conf 27
Cc1cccc(C)c1NC(=O)C1C(c2ccc3c(c2)OCO3)=Nc2ccccc2N1C(=O)c1cccc2ccccc12 (configuration not stated)	NR1D1 modulator 29 (no result: VLA-4 inh, ABCB6 inh 2) | NR1D1 mod conf 17
COc1cccc(C(=O)n2ccc3ccc(-c4ccc5ccn(Cc6ccccc6)c5c4)cc32)c1	NR1D1 modulator 24 (no result: Exocytosis inh, VLA-4 inh, ABCB6 inh 2, PG9 Ab binder) | NR1D1 mod conf 52 | RORg counter 6.8
Cc1ccc(N2C(=NC(=O)c3ccccc3)SC3CS(=O)(=O)CC32)cc1 (configuration not stated)	none
CC1(C)Cc2c(sc(NC(=O)COc3ccc(Cl)cc3)c2C(N)=O)C(C)(C)N1	NR1D1 modulator 16.4 | NR1D1 mod conf inactive
O=C(Nc1ccc(F)cc1)OC1CC2CC1[C@H]1CCCCN1C2 (some centres not stated)	none (no result: Exocytosis inh, VLA-4 inh, ABCB6 inh 2, PG9 Ab binder)
O=C1C2C3C=CC(C3)C2C(=O)N1c1cccc(-c2nc3ccccc3o2)c1 (configuration not stated)	NR1D1 modulator 28.6 | NR1D1 mod conf inactive
CCOC(=O)C1=C(c2ccccc2)O/C(=C(\C(=O)OC)C(F)(F)F)S1	NR1D1 modulator 25 | NR1D1 mod conf 18
CCOC(Cn1c(SCc2cc(C(C)=O)ccc2OC)nc2ccccc2c1=O)OCC	NR1D1 modulator 34 | NR1D1 mod conf 34 | RORg counter inactive
CCCc1cc2c(=O)c(-c3nc4ccccc4s3)c(COCC(=O)O)oc2cc1O	NR1D1 modulator 30 (no result: VLA-4 inh) | NR1D1 mod conf inactive
CC(CCN1CCC(C(O)(c2ccccc2)c2ccccc2)CC1)Oc1ccc(C#N)cc1F (configuration not stated)	none (no result: Exocytosis inh, VLA-4 inh, ABCB6 inh 2, PG9 Ab binder)
CCNc1ccc2noc3c2c1C(=O)c1ccccc1-3	NR1D1 modulator 49 | NR1D1 mod conf 57 | RORg counter inactive
CC(=O)Nc1ccc(S(=O)(=O)N2C(=O)c3cccc4cccc2c34)cc1	NR1D1 modulator 33 (no result: Exocytosis inh, ABCB6 inh 2) | NR1D1 mod conf inactive
c1ccc(CSc2nc3ncncc3[nH]2)cc1	none
CC(=O)c1ccccc1NS(=O)(=O)c1c(C)nn(-c2ccccc2)c1C	none
Cc1ccc(C)c(OCCC(=O)NCCc2ccc(Cl)cc2)c1	NR1D1 modulator 23 | NR1D1 mod conf 27
COc1cc2ccccc2cc1C(=O)Nc1ccc(Cl)cn1	NR1D1 modulator 31 | NR1D1 mod conf inactive
